Compound activity (PubChem)
The list is not random: actives were taken first. Their share in the collection is about 32%.
CYP2C19 inh: inhibitors of human CYP2C19 | CYP2C19 Supersomes, luciferin-H EGE luminescence, 30 min | inhibition, % at 5 µM | 96,000 compounds, 21% hits | AID 778 | P33261;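 active = CYP2C19 inhibition above a set limit at 5 µM in the primary screen, cut at about 50% in these data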;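 note: plate controls were negative control wells for no effect and 2.5 mM tranylcypromine positive control for full effect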
PostGolgi yeast: growth inhibition of a yeast mutant, post-Golgi transport screen. post-Golgi transport phenotypic cell assay. inhibition, % at 10 µM. 98,000 compounds, 0.9% hits;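 note: yeast cells grown in 1536-well plates; yeast grown about 18 h at 30C before absorbance read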
CYP2C9 act: CYP2C9 (human) activation; P11712; recombinant CYP2C9, luciferin-H conversion, luminescence; active compounds read high; factor 1 = untreated enzyme, 0 = blocked; activation factor at 5 µM; 96,000 compounds, 1.4% hits; AID 1024;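 active = activation factor of 2 or more for CYP2C9 at a 5 µM dose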;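 note: 0 = sulfaphenazole-blocked wells and 1 = vehicle-only wells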
Target sequence (P11712 whole entry, looked up): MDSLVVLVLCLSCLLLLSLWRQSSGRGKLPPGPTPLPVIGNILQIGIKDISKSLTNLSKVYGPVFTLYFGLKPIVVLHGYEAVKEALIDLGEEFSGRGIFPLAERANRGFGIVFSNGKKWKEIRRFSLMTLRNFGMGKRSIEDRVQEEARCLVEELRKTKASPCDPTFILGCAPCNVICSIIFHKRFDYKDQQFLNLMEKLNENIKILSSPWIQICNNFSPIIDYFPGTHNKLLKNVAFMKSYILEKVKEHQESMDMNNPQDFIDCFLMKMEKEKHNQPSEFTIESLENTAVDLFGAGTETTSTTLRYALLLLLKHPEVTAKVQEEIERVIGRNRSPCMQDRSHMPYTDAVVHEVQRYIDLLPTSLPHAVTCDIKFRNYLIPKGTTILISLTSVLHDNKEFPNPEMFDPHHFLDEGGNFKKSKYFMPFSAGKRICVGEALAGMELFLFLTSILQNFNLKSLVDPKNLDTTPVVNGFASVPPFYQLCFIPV
PostGolgi ctrl: yeast control strain growth, post-Golgi counter-screen | efflux-deficient yeast background strain, growth absorbance A615, 16 h | inhibition, % at 10 µM | 98,000 compounds, 5% hits | AID 738
CYP2C19 activ: activators of human cytochrome P450 2C19; P33261; recombinant CYP2C19, luciferin-H EGE luminescence; active compounds read high; 0 = fully inhibited enzyme, 1 = untreated enzyme; activation factor at 5 µM; 96,000 tested, under 10 active;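 active = activation factor of at least 2 at 5 µM in the primary screen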;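 note: 0 = wells with 2.5 mM tranylcypromine and 1 = vehicle-only wells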
CYP2C9 inh: human CYP2C9 inhibition. P11712. CYP2C9 Supersomes, luciferin-H conversion, luminescence. inhibition, % at 5 µM. 96,000 compounds, 20% hits. AID 777;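 active = blocking of liver enzyme CYP2C9 beyond about 50% at 5 µM, limit read from the data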
The depositor's hits bear a star; . = not tested or not shown. Cut-off read from the data, not from the text of the source, unless noted: active = inhibition above about 30%; inactive = the rest.

SMILES	CYP2C19 inh	PostGolgi yeast	CYP2C9 act	PostGolgi ctrl	CYP2C19 activ	CYP2C9 inh
COc1ccc(CCNc2nnc(Sc3nnnn3-c3ccccc3)s2)cc1OC	73*	19	0.9	4	0.3	8
CC12CC(NC(=O)N1c1cccc(C(=O)N3CCN(c4ccccc4F)CC3)c1)c1ccccc1O2 (stereo unspecified)	44	1	0.2	2	0.6	79*
Cc1nc2nc[nH]n2c(=O)c1NC(=O)c1c(-c2ccccc2Cl)noc1C	5	-7	0.6	-3	1	39
O=C(NCc1ccc2c(c1)OCO2)c1cc(S(=O)(=O)N2CCCCC2)ccc1F	-1	0	0.9	10	1	11
O=C1CC(C(=O)Nc2ccc(C(=O)N3CCOCC3)cc2)C2(CCCCC2)O1 (stereo unspecified)	2	18	1.1	17	1	-7
COC(=O)c1ccc(-n2nnnc2SCC(=O)Nc2cc(OC)ccc2OC)cc1	14	-3	0.9	6	0.9	11
O=C(CSc1ccc(-c2ccc(F)cc2)nn1)N1CCCCC1	22	6	0.9	2	0.8	7
CCOC(=O)C1=CN(c2cccc(F)c2)C=C(C(=O)OCC)C1c1cc(OC)c(O)c([N+](=O)[O-])c1	-16	14	0.4	29	1.2	57*
COc1ccc(NC(=O)/C=C/C(=O)O)cc1Cl	-13	17	1.1	-1	1.1	-6
Cc1cccc(NC(=O)c2sc3nc(-c4ccccc4)cn3c2C)n1	55*	7	0.3	8	0.5	65*
C=C(C)c1cccc(C(C)(C)NC(=O)Nc2cc(C)ccc2OC)c1	32	-8	0.8	-4	0.7	22
O=S(=O)(Nc1cccc2c1ccc1cccn12)c1cccs1	30	15	0.4	-3	0.7	59*
O=C(Nc1cccc(F)c1)c1ccc2c(c1)OCO2	94*	13	0.5	9	0.1	50*
CCc1nnc(NC(=O)CSc2nnc(-c3c[nH]c4ccccc34)n2CC)s1	24	1	0.4	9	0.8	57*
CCOC(=O)c1oc2cccc(O)c2c1CN(Cc1ccccc1)C(C)=O	67*	7	0.7	23	0.3	25
Cn1c(=O)c2c(nc(N3CCN(Cc4ccccc4)CC3)n2CCSc2ncccn2)n(C)c1=O	16	.	0.9	.	0.8	12
S=c1[nH]nc(CSc2nc3ccccc3s2)n1Cc1ccccc1	1	-7	0.9	34*	1	10
Cc1noc(NS(=O)(=O)c2ccc(NC(=O)CSc3nc4c(cc3C#N)CCCC4)cc2)c1C	-18	-1	0.7	4	1.2	27
CC(C)(CNC(=O)c1ccc([N+](=O)[O-])c(Cl)c1)CNC(=O)c1ccc([N+](=O)[O-])c(Cl)c1	43	-47	.	26	0.6	.
COc1ccc(S(=O)(=O)N2CCCC2C(=O)Nc2ccc(O)cc2)cc1 (stereo unspecified)	4	5	1.6	-2	1	-56
CCOC(=O)C1=C(O)/C(=C\c2ccc(CNC(=O)C(=O)Nc3ccc(C)c(C)c3)o2)N=C1C	55*	1	0.2	11	0.4	83*
CCOC(=O)C1CCN(Cc2nc3ccccc3c(=O)n2-c2ccc(OCC)cc2)CC1	18	3	0.5	7	0.8	54*
Oc1ccc2oc3c(c2c1/C=N/n1cnnc1)CCCC3	48	-4	0.4	10	0.5	63*
CCOc1cc(/C=C2\N=C(C)OC2=O)cc(Br)c1OCCc1ccccc1	28	-4	0.3	6	0.7	70*
CCOC(=O)N1CCN(S(=O)(=O)c2ccc(C)c(C)c2)CC1	41	-3	1.6	6	0.6	-63
SMILES	CYP2C19 inh	PostGolgi yeast	CYP2C9 act	PostGolgi ctrl	CYP2C19 activ	CYP2C9 inh
COc1ccc(S(=O)(=O)N2CCN(c3c(C)cccc3C)CC2)cc1OC	99*	11	0.1	31*	0	94*
N#CCn1c(C2CCCCC2)nc2ccccc2c1=O	70*	-14	0.3	2	0.3	65*
CCN(CCCNC(=O)CC(C(=O)N1CCc2ccccc21)n1ccnc1)c1ccccc1 (stereo unspecified)	94*	14	0.7	3	0.1	32
O=C(c1ccco1)N1CCN(C(c2ccccc2Cl)c2nnnn2Cc2ccco2)CC1 (stereo unspecified)	10	-2	0.7	14	0.9	27
COC(=O)c1ccccc1NC(=O)c1cc(C2CC2)on1	-11	-4	1.9	13	1.1	-87
COc1ccc(S(=O)(=O)N(C)CC(=O)Nc2ccccc2OC)cc1C	93*	-4	1.3	11	0.1	-29
Cc1cc(C)cc(NS(=O)(=O)c2ccc3[nH]cc(C(=O)NCc4ccco4)c(=O)c3c2)c1	12	-4	0.4	0	0.9	65*
CCOc1cc(/C=C2/C(=N)N3C=CSC3=NC2=O)ccc1OCCCOc1ccccc1C	36	-1	0.3	-9	0.6	74*
O=C(CN1C(=O)COc2ccccc21)c1cccc(Cl)c1	99*	6	0.1	7	0	93*
CC(=O)NC1C(=O)N=C(SCC(=O)NCc2ccccc2)NC1=O (stereo unspecified)	.	3	.	5	.	.
Cn1c(N)c(C(=O)COC(=O)Cc2ccsc2)c(=O)n(C)c1=O	-1	0	1.1	-2	1	-7
CC1(C)CC(=O)C2=C(C1)OC(N)=C(C#N)C2Cc1ccccc1 (stereo unspecified)	98*	-1	0.2	15	0	79*
CCOCCCNC(=S)N1C2CCC1CC(NC(=O)NC1CCCCC1)C2 (stereo unspecified)	0	13	1.1	0	1	-7
Cc1ccc(NC(NC(=O)c2cccs2)C(Cl)(Cl)Cl)cc1 (stereo unspecified)	95*	2	0	19	0.1	99*
Cn1c(NCc2c[nH]c3ccccc23)nc2ccccc21	69*	11	0.8	26	0.3	16
CCc1ccc(S(=O)(=O)NCc2csc(-c3cccnc3)n2)s1	.	2	.	4	.	.
CCN(CC(=O)NCc1ccc(F)cc1)C(=O)C1CCN(C(=O)Nc2ccccc2)CC1	2	0	1.1	-1	1	-10
COc1ccc(-c2nnc(SCc3c(C)noc3C)n2N)cc1OC	23	-2	0.7	24	0.8	26
O=C(Nc1cccc(C(F)(F)F)c1)C1CCCCC1	87*	-8	0.3	1	0.1	69*
O=C(CSc1nccn1-c1cccc(Cl)c1)Nc1ccc2c(c1)OCCO2	66*	-3	0.3	7	0.3	66*
CC(=O)NC(Cc1ccccc1)C(=O)NC1CCN(C(=O)NC2CCCCC2)CC1 (stereo unspecified)	-8	-3	1.1	9	1.1	-5
